Assay results as given in PubChem BioAssay (EPA / NIEHS).
Records with an inconclusive call do not appear. Calls of active or inactive are those of the source. The calls were made as follows: active = hit-call score of the fitted dose curve at least 0.9, where 1 is the maximum; inconclusive = response in the unintended direction; inactive = score below 0.9.

Test: ATG_XTT_Cytotoxicity: Cytotoxicity Assessment in the Attagene TRANS-FACTORIAL HepG2 Assay (AID 2283584);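 as to AC50: cells exposed to compound for 24 h before reading; active means loss of viability signal versus DMSO baseline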
Experimental: ATG_XTT_Cytotoxicity is a cell-based, single-readout assay that uses HepG2, a human liver cell line, with measurements taken at 24 hours after chemical dosing in a 24-well plate.ATG_XTT_Cytotoxicity is one of one assay component(s) measured or calculated from the ATG_XTT_Cytotoxicity assay. It is designed to make measurements of cell number, a form of viability reporter, as detected with […] signals by XTT cytotoxicity assay technology.Data from the assay component ATG_XTT_Cytotoxicity was analyzed into 1 assay endpoint. This assay endpoint, ATG_XTT_Cytotoxicity, was analyzed in the positive analysis fitting direction relative to DMSO as the negative control and baseline of activity. Using a type of viability reporter, loss-of-signal activity can be used to understand changes in the viability. Furthermore, this assay endpoint can be referred to as a primary readout, because the performed assay has only produced 1 assay endpoint. To generalize the intended target to other relatable targets, this assay endpoint is annotated to the cell cycle intended target family, where the subfamily is cytotoxicity.
Human liver HepG2 cells are transiently transfected with multiple reporter transcription units (MRTUs) in 6-well plates using FuGene 6 reagent (Roche; 3 ml FuGene/1 mg DNA). The MRTU constructs are regulated by a cis-regulating element (promoter). […] A major difference between the CIS and TRANS system is that in CIS activities of endogenous TFs are measured, whereas the TRANS assay evaluates changes in activities of exogenous, chimeric NR-Gal4 proteins. […] At the end of 24 hour incubation, total RNA was isolated using TriZol reagent (Invitrogen). The isolated RNA is then reverse-transcribed using oligo(dT) primer and Mo-MLV reverse transcriptase (Invitrogen) with DNAse I (Ambion) treatment for 30 min. The one-tenth of the produced cDNA was amplified by PCR using Taq DNA polymerase (Invitrogen) and two reporter sequence-specific primers. The PCR products were fluorescently labeled by primer extension with 6-arboxyfluorescein (6-FAM) 5'-labeled reporter sequence-specific primer (2 min at 95 C, 20 s at 68 C and 10 min at 72 C) and these products were digested with 5U of HpaI (New England Biolabs) for 2h at 37 C. The fragments were purified using Qiaquick PCR columns (Qiagen), analyzed on an ABI 3130xL genetic analyzer (Applied Biosystems) with peak positions identified by using a set of X-rhodamine (ROX)-labeled MapMarker1000 molecular weight standards (BioVentures). The raw capillary electrophoresis data was processed using Attagraph software (Attagene).
For Cc1ccc(N)c(S(=O)(=O)O)c1, the outcome was “inactive”. For CCc1ccc(O)c(OC)c1, the outcome was “inactive”. With COc1ccc(N=Nc2cc(C)c(N=Nc3ccc(S(=O)(=O)O)cc3)cc2OC)cc1 the outcome was “inactive”. For O=C1OC(=O)c2c(Br)c(Br)c(Br)c(Br)c21, the outcome was “inactive”. With Nc1ccc(Cl)c([N+](=O)[O-])c1 the outcome was “inactive”. In the case of COc1cccc(OC)c1O, the outcome is reported as “inactive”. In the case of CCCCCCCCC=CCCCCCCCC1=NCCN1CCO, the AC50 is reported as 16.1 µM (active). For CC(=O)O[C@@H]1C[C@@H]2CC[C@@]1(C)C2(C)C, the outcome was “inactive”. With Cc1ncc[nH]1 the outcome was “inactive”. For Oc1c(Cl)cc(Cl)c(Cl)c1Cc1c(O)c(Cl)cc(Cl)c1Cl, the outcome was “inactive”. With Cc1ccc2c(c1)C(=O)OC2=O the outcome was “inactive”. With CCCOC(=O)c1c(Cl)c(Cl)c(Cl)c(Cl)c1C(=O)OCCC the outcome was “inactive”. With CCOC(=O)CC(C)O (stereo not given) the outcome was “inactive”. With CC(C)OCCO the outcome was “inactive”. For Cc1ccc(-c2ccccc2)cc1, the outcome was “inactive”. With CC1(C)O[C@@H]2[C@@H](CO[C@@]3(COS(N)(=O)=O)OC(C)(C)O[C@@H]23)O1 the outcome was “inactive”. With CCCCC(CC)(CO)CO the outcome was “inactive”. With C=Cc1ccc(C)cc1 the outcome was “inactive”. For COS(=O)(=O)O, the outcome was “inactive”. In the case of C=Cc1ccncc1, the outcome is reported as “inactive”. In the case of CSc1c(Cl)c(Cl)c(Cl)c(Cl)c1Cl, the outcome is reported as “inactive”. With C#CC(C)N(C)C(=O)Nc1ccc(Cl)cc1 (stereo not given) the outcome was “inactive”. In the case of N#Cc1cscn1, the outcome is reported as “inactive”. In the case of CCCCOCC, the outcome is reported as “inactive”. With CC1(C)COCN1 the outcome was “inactive”. In the case of CCCC(=O)OC(C)(C)Cc1ccccc1, the outcome is reported as “inactive”. With Nc1ccc(N)c2c1C(=O)c1ccccc1C2=O the outcome was “inactive”. With CCCCC(CC)COC(C)=O (stereo not given) the outcome was “inactive”. With CC/C=C\CC/C=C/CO the outcome was “inactive”. For CCC(C)S (stereo not given), the outcome was “inactive”. For CCCCCCOC(=O)C(C)C, the outcome was “inactive”. For O=C(O)COCC(=O)O, the outcome was “inactive”. In the case of C[Si](C)(C)O[Si](C)(C)C, the outcome is reported as “inactive”. In the case of NC1CCCCC1N (stereo not given), the outcome is reported as “inactive”. In the case of O=C(Nc1ccc([N+](=O)[O-])cc1)Nc1ccc([N+](=O)[O-])cc1 (tested in a mixture with another compound), the outcome is reported as “inactive”. In the case of CCCCCCOC(=O)CCC, the outcome is reported as “inactive”. In the case of CN1C(=O)c2ccccc2C1=O, the outcome is reported as “inactive”. With CCCCOC(=O)CCCCCCCC(=O)OCCCC the outcome was “inactive”. With Nc1c(Cl)cc(Cl)cc1[N+](=O)[O-] the outcome was “inactive”. In the case of COc1cc(Cl)c(OC)cc1N, the outcome is reported as “inactive”.
